# aSyn rescue: rescues yeast growth from alpha-synuclein toxicity; Yeast expressing alpha-synuclein, growth rescue, BacTiter-Glo, 24 h; Potency, µM (titrated, usually from 46.1 µM), without a hit: top-dose growth rescue (activation), hits mostly activators; actives 0.14% (n = 370,000); further: % of control where 0% means no effect; nearly all actives have a fitted effect of over 65% in size
#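 Readout is rescue of growth in alpha-synuclein-expressing yeast, so inhibitors of toxicity appear as activators. Growth after 24 hr at 30 deg C in galactose medium is quantified by luminescence.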
# FUS suppressor: rescues growth of FUS-expressing yeast | S. cerevisiae FUS-expressing, growth rescue, OD600, 24 h | Potency, µM (titrated, usually from 76.6 µM), most hits filed as activators | actives 0.24% (n = 390,000) | AID 1347120;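 further: plate controls were DMSO vehicle for no effect and reference control for full effect; nearly all actives have a fitted effect of over 55% in size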
#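 S. cerevisiae expressing FUS from galactose induction served as the toxicity model. Growth after 24hr at 30C, read as absorbance at 600 nm, indicates suppression of toxicity; compounds dosed at several concentrations.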
# Abeta rescue: compounds reversing amyloid beta toxicity in yeast; yeast expressing A-beta42, growth rescue, OD600, 48 h; response scale: 0% DMSO, 100% iron-clioquinol control; Potency, µM (series often up to 46.1 µM), usual class: activators; actives 0.063% (n = 410,000); further: nearly all actives have a fitted effect of over 55% in size
#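 Yeast growth medium received pinned compounds, then yeast cells expressing toxic A-beta were added; plates incubated at 30 C for 48 hr. Growth read as absorbance at 600 nm, normalized to DMSO and equimolar FeCl3 plus clioquinol controls.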
# Mito fusion yeast: mitochondrial division inhibition or fusion activation; actives 0.23% (n = 320,000); Potency, µM (top dose mostly 46.1 µM), inactives show at the highest dose growth rescue (activation), actives largely listed as activators; S. cerevisiae fusion-defective mutant growth rescue, CellTiterGlo 48 h; further: % of control where 0% means no effect; nearly all actives have a fitted effect of over 45% in size
#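 Read-out: ATP-based luminescence (CellTiterGlo, 10 min ambient) reporting growth of fusion-defective ts yeast after 48 hours at 37C on glycerol/ethanol YPEG medium in the presence of compound.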
# TDP-43 yeast inh: TDP-43 toxicity inhibition in yeast; actives 1.8% (n = 410,000); TDP-43 expressing yeast growth rescue, BacTiter-Glo, 24 h; Potency, µM (highest dose often 46.1 µM), for inactives: at the highest dose growth rescue (activation), actives largely listed as activators; AID 652104; further: % of control where 0% means no effect; nearly all actives have a fitted effect of over 50% in size
#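 Yeast expressing TDP-43 (pregrown in raffinose, seeded at OD600=0.02 in galactose medium) exposed to compounds 24 hr at 30 deg C. Growth read by BacTiter-Glo luminescence; rescue of toxicity appears as increased signal.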
# * hit, by the source's call; i = inactive; u = inconclusive; x = not tested or not shown; [ ] = another dose, or the depositor's remark. The list is not random: actives were taken first. Their share in the collection is about 2.2%. The call rests on the fitted dose curve; in most records, active means well fitted curve in the direction sought with a large enough effect; inconclusive means small, poorly fitted or top-dose-only effect, or another doubt; inactive means no such curve, though single readings can be large; an effect the other way counts as inactive or inconclusive. Potency means the concentration at half of the fitted maximal effect.
SMILES,aSyn rescue,FUS suppressor,Abeta rescue,Mito fusion yeast,TDP-43 yeast inh
Cc1cc(NC(c2cccnc2)c2ccc3cccnc3c2O)no1 (stereo not drawn),14%,i,i,6%,2%
O=C(CCSCc1cccc(Cl)c1)NCc1ccc(F)cc1Cl,x,i,u,x,22µM*
Cc1ccccc1C(=O)Nc1sc2c(c1C(=O)N1CCCCC1)CCC(C)C2 (stereo not drawn),x,i,i,x,18µM*
COc1ccc(CCNC(=O)CSc2n[nH]c(-c3ccccc3Cl)n2)cc1OC,x,i,i,x,10%
CNS(=O)(=O)c1cccc(C(=O)OCc2cc(Cl)cc3c2OCOC3)c1,4%,i,i,13%,u
COc1ccc2c(c1)C(=O)CC(c1ccc3c(c1)OCCO3)O2 (stereo not drawn),-8%,i,i,-25%,11µM*
Cc1cc(C)n(-c2cc(C(C)(C)C)nc3c(-c4ccccc4)cnn23)n1,-6%,i,i,8%,14µM*
CCN(CC)CCNc1nc(-c2ccccc2)c2c(c1C#N)CC(C)(C)OC2,4%,i,i,-12%,11%
COc1ccccc1N1CCN(C(=O)c2oc3ccc(Br)cc3c2C)CC1,4%,i,i,u,18µM*
CC(O)(c1cccc(F)c1)c1nc(-c2cccc(C#N)c2)cs1 (stereo not drawn),10%,i,i,x,35µM*
Cc1cccc(Cn2cc(C(=O)Nc3ccc(F)c(C(F)(F)F)c3)ccc2=O)c1,x,i,i,x,8%
Cc1cc(Br)ccc1NC(=O)COC(=O)c1ccccc1OCC(=O)N(C)C,2%,x,x,x,x
O=C(Nc1ccc(Cl)c(Cl)c1)Nc1ccon1,-31%,i,i,-16%,35µM*
Cc1cccc(NC(=O)c2cc(CN3CCOCC3)on2)c1C,x,i,i,x,-1%
CC(OC(=O)/C=C/c1ccccc1)C(=O)Nc1ccc2c(c1)OCCO2 (stereo not drawn),6%,i,i,-5%,12%
Cc1ccc(C)c(NC(=O)c2cc(-c3ccccc3)nn2-c2ccccc2)c1,-24%,i,i,10%,-8%
c1ccc(-c2cc3c(N4CCN(c5ncccn5)CC4)ncnc3s2)cc1,-10%,i,i,-2%,20%
CN(C)CCCNc1cc(N2CCN(C)CC2)ncn1,-10%,x,x,x,x
O=C(Nc1cccc(C(=O)O)c1)Nc1ccc2c(c1)OCO2,-10%,i,i,0%,-20%
CSc1nn(Cc2cccc(Cl)c2)c(N(C(C)=O)C(C)=O)c1S(=O)(=O)c1ccccc1,x,i,i,x,11µM*
Cc1ccccc1N(C)S(=O)(=O)c1nnc(NC(=O)C(C)C)s1,x,i,i,x,19%
Cc1c(C(=O)N(C)C)sc2c1c(=O)n(-c1ccc(F)cc1)c(=O)n2Cc1cc(=O)n2ccccc2n1,x,i,i,x,8%
CCCCC(=O)OC1=C(C(=O)c2ccccc2)N(CC)S(=O)(=O)c2ccccc21,x,i,i,x,16µM*
CCSC1=NC2(CCCCC2)Nc2sc3c(c21)CCCC3,3%,35µM*,i,4%,29%
O=C(CSc1nc2ccccc2c2c1CCCC2)N1CCOCC1,u,i,i,1%,10µM*
SMILES,aSyn rescue,FUS suppressor,Abeta rescue,Mito fusion yeast,TDP-43 yeast inh
CC(=O)N1N=C(c2cccc([N+](=O)[O-])c2)OC1c1ccccc1Cl (stereo not drawn),7%,i,i,5%,22µM*
Cc1ccc2oc(=O)n(CCCOc3ccccc3)c2c1,8%,i,i,19%,35µM*
CC(C)(C)OC(=O)N1CCC(c2c(C(=O)NCc3ccco3)cnn2-c2ccc(F)cc2F)CC1,x,i,i,x,24%
O=C(c1ccc(-c2ccc([N+](=O)[O-])cc2)o1)N1CCCCC1,0%,i,i,5%,13µM*
Cc1cccc(Cn2nnc3c(=O)[nH]c(C4CCCN(C(=O)c5ccccc5Cl)C4)nc32)c1 (stereo not drawn),x,i,i,x,11%
Nc1nc2c(s1)CCc1c-2cnn1-c1ccccc1,11µM*,i,i,21%,0%
Cc1ccc(C23CC4CC(CC(CC(=O)NC(C)(C)CO)(C4)C2)C3)cc1,2%,i,i,18µM*,35µM*
Brc1ccc2[nH]c3c(c2c1)CCC3,-21%,i,i,-2%,u
Cc1ccc(NC(=O)c2cc(S(=O)(=O)N(C)C3CCCCC3)ccc2F)cc1C,x,i,i,x,10%
COc1ccc(NS(=O)(=O)c2cc(NC(=O)CCNC(C)=O)ccc2N2CCCCC2)cc1,1%[1.84 µM],32µM*,i,-4%,1%
O=C(Nc1ccccc1F)c1ccc(CSc2ccccc2)o1,-13%,i,i,14%,13µM*
Cc1ccc(Cn2cc(COC(=O)NCCc3c[nH]c4ccccc34)nn2)cc1,x,i,x,x,x
COCCCNc1nc2ccccc2nc1NS(=O)(=O)c1ccccc1,-1%,i,i,4%,19%
O=C(O)c1ccc(CSc2nc3ccccc3o2)cc1,6%,i,i,4%,13µM*
COc1ccc(C(C(=O)NC2CCCC2)n2c(CSCCOc3ccccc3)nc3ccccc32)cc1 (stereo not drawn),-3%,18µM*,i,x,5%
Cc1ccc(CCNC(=O)CCCn2c(=O)c3cccn3c3ccc(F)cc32)cc1,x,i,i,x,35µM*
Cc1cc(OC(C)C(=O)N2CCC(c3nc4ccccc4o3)CC2)ccc1Cl (stereo not drawn),x,u,i,x,25µM*
Cc1ccc(-c2cc(C(=O)Nc3cccnc3)c3ccccc3n2)o1,21%,3.2µM*,i,-1%,-26%
COc1cccc(-c2cc(N3CCN(C(=O)c4ccoc4)CC3)n3nc(-c4cccc(Cl)c4)cc3n2)c1,7%,i,i,x,3.5µM*
CCN(CC)C(=O)c1sc2c(c1C)c(=O)n(-c1ccccc1)c(=O)n2Cc1c(C)cc(C)cc1C,x,i,i,x,20%
Brc1cc2c(cc1Br)OCCOCCOCCO2,0%,i,i,-1%,20µM*
CCC(c1nnc(SCc2nc3ccccc3s2)n1Cc1ccccc1)N(C)C (stereo not drawn),5%,i,i,-4%,1%
CCCCNC(=O)C1(C)CCCCN1C(=O)c1ccc2c(c1)C(C)(C)CCC2(C)C (stereo not drawn),6%,i,i,x,20µM*
O=C(CSc1nnnn1-c1cccc(Cl)c1)Nc1ccc2c(c1)CCC2,x,x,x,-9%,x
CC(C)NC(=O)C1(C)CSCC(=O)N1C1CCN(Cc2ccccc2)CC1 (stereo not drawn),-13%,i,i,x,11%
O=C(NCCc1ccccc1)C1C(=O)Nc2ccccc2C(=O)N1C1CCCCC1 (stereo not drawn),13µM*,i,i,x,u
